TTR transcr act: TTR transcription activators in neuroblastoma reporter cells, primary screen, cell-based, luminescence, SH-SY5Y, TTR promoter Gaussia luciferase | 92,000 tested, 1.3% active | 100% = recombinant luciferase protein wells | activation, % at 16.7 µM;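 active = activation above the mean of all tested compounds plus 3 SD, cut at about 9.5% in these data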;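 also: cells exposed to compounds for one day before reading; 0% = median of all test compound wells on the plate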
TTR inh HuH7: TTR promoter reporter inhibitors in hepatoma cells, counter-screen for TTR transcription activator project, cell-based, luminescence, HuH7 hepatoma; shares compounds with TTR transcr act; HuH7 TTR promoter-Gaussia luciferase reporter; inhibition, % at 16.7 µM; 1,100 tested, 4% active;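 active = average inhibition above the solvent-only control wells' mean plus 3 SD, cut at about 15% in these data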;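 also: 0% = cells with DMSO only and 100% = cells with inhibitor control FD; inhibitors lower well luminescence so higher value means more inhibition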
TTR act confirm: TTR transcription activators, retest, confirmation, cell-based, luminescence, SH-SY5Y, triplicate; shares compounds with TTR transcr act; SHSY5Y TTR promoter Gaussia luciferase; 100% = purified Lucia enzyme wells, no cells; activation, % at 16.7 µM; 1,100 tested, under 10 active;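 active = mean activation above a set limit taken from the earlier primary screen, cut at about 11% in these data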;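 also: 0% = DMSO-treated cells and 100% = recombinant Lucia luciferase without cells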
Numbers without * were called inactive. This is one part of a sample in which hits are shown more often than they occur.

SMILES	TTR transcr act	others
Nc1[nH]c(C(=O)c2ccccc2)c(-c2ccc(Cl)cc2Cl)c1C(=O)c1cccs1	0
CC1(C)OC(=O)C2=C(C[C@@H](CCc3ccccc3)O[C@@H]2c2ccc(Cl)cc2)O1	0
COc1ccc(-n2c(N)c(C(=O)NCc3cccnc3)sc2=S)cc1	9.9*	TTR inh HuH7=-24;TTR act confirm=0
CCOC(=O)[C@@]12CCC3=C1N(CCC3)C(=O)[C@H](CC(=O)N1CCCC1)C2	-1
Cc1oc2ccc(O)cc2c1C(=O)c1ccc(F)cc1	-2
O=C(O)CCCCN1C(=O)C=CC1=O	0
Cc1ccc(NS(=O)(=O)c2ccc(C(=O)NCCN3CCOCC3)cc2)cc1	15*	TTR inh HuH7=-10;TTR act confirm=1
COc1ccc(C2CC3CN(C4CCCCC4)C(=O)C3N2C)cc1 (centres undefined)	-1
CCN1CCC(NC(=O)Nc2cccc(C(F)(F)F)c2)CC1	19*	TTR inh HuH7=-14;TTR act confirm=0
Cc1ccc(N2C(=O)[C@@H]3C(C(=O)CN4C(=O)c5ccccc5C4=O)=NN[C@@H]3C2=O)c(C)c1	1
O=c1ccn([C@@H]2O[C@H](CNCc3ccc(-n4cccn4)cc3)[C@@H](O)[C@H]2O)c(=O)[nH]1	-1
COc1ccc(-c2nnc(SCC(=O)NCc3cccs3)n2C(C)C)cc1	11*	TTR inh HuH7=-10;TTR act confirm=2
O=C(Nc1ccc2oc(-c3ccncc3)nc2c1)c1ccc2c(c1)OCCO2	-1
O=C(CO/N=C/c1c(Cl)cccc1Cl)NNC(=O)c1ccc(Cl)cc1	11*	TTR inh HuH7=-16;TTR act confirm=0
COc1ccc(C(=O)N2CCC(n3c(C)nc4cc(F)ccc43)CC2)cc1	-2
CCN(CCn1cccn1)C(=O)CCc1nnc(C2(c3ccc(Cl)cc3)CCC2)o1	-1
COc1cc(C#N)ccc1OCC(=O)NCCC1=CCCCC1	1
O=c1c2cc3cc(Cl)ccc3nc2ncn1CCc1ccc(O)cc1	0
S=c1nc(-c2ccccc2)n(CCN2CCOCC2)c2c1CCCC2	-1
O=C(OCc1cn(Cc2ccc(F)cc2F)nn1)N1CCCC1	1
Cc1ccc2nc(SCC(=O)N3CCCC3)[nH]c2c1	2
CCCC[C@H]1C2CC(OC(=O)Nc3ccc(F)cc3)C(C2)[C@H]2CCCCN21 (some centres undefined)	-1
C/C(=N\NC(=O)Cc1cccn1C)c1ccc2ccccc2c1	11*	TTR inh HuH7=-20;TTR act confirm=0
Cc1ccc(-c2cn(CCN)c(-c3ccncc3)n2)cc1	2
COC(=O)c1ccc(CN2C(=O)c3ccccc3C2=O)o1	0
SMILES	TTR transcr act	others
O=S(=O)(NCCC1CC1(Cl)Cl)c1ccccc1 (centres undefined)	0
O=C(CSCc1ccc(C(=O)O)cc1)Nc1ccc2ccccc2c1	1
CCCN(CCC)CCCNC(=O)C1c2cc(OC)c(OC)cc2C(=O)N(C)C1c1cccnc1 (centres undefined)	1
COc1ccc(S(=O)(=O)NC2CCN(C#N)CC2)cc1	4
CCc1cccc2c(C(=S)N3CCOCC3)c[nH]c12	0
COc1ccc(CCNC(=O)c2ccc([N+](=O)[O-])cc2Cl)cc1OC	26*	TTR inh HuH7=-24;TTR act confirm=1
CC(C)(C)OC(=O)N1CCC(N[C@@H](Cc2c[nH]c3ccccc23)C(=O)NCCc2c[nH]c3ccccc23)(C(=O)NC2CCCCC2)CC1	-2
Fc1ccccc1Cn1ccc2ccc(-c3ccc4ccn(Cc5ccccc5F)c4c3)cc21	0
CCCC1CCC2(CCCN2CCOC(=O)Nc2ccc(Br)cc2)CC1 (centres undefined)	0
O=C(O)Cc1csc2ccccc12	12*	TTR inh HuH7=-10;TTR act confirm=1
CCCN=C1N(CC)C[C@@H]2[C@@H]3C(=O)N(Cc4ccccc4)C(=O)[C@@H]3[C@](C)(C(=O)OC)N12	0
C=CCC1(/C=N/O)CCOC(C)(C)C1 (centres undefined)	1
CC(C)[C@@H]1C(=O)N[C@H](Cc2cn(S(=O)(=O)c3ccccc3)c3ccccc23)C(=O)N1C	-1
O=S(=O)(c1ccc(SCc2c(F)cccc2Cl)nc1)N1CCCC1	-1
O=C(COc1ccc(Br)cc1)Nc1ccc(S(=O)(=O)Nc2ccccn2)cc1	-1
CCN1C(=O)[C@H]2[C@H]3CN=C(SCc4ccc(Cl)cc4)N3[C@@](Cc3ccccc3)(C(=O)OC)[C@H]2C1=O	-2
O=C(CN1C(=O)CCSc2ccc(S(=O)(=O)N3CCCC3)cc21)NCc1ccccc1Cl	3
CC(=O)c1ccc([C@H](O)[C@@H](C(=O)N(C)c2ccccc2)C2CC2)cc1	5
C=CCN(Cc1ccc(OC)cc1OC)C(C#CCCCC)c1ccccc1 (centres undefined)	-1
CC(C)Sc1nnc(NC(=O)c2ccc3c(c2)OCO3)s1	0
CCCCN1CCCOc2cc(Br)ccc2S1(=O)=O	0
COC(C(=O)NC1CC1)c1ccccc1 (centres undefined)	2
O=C(CSc1nc2ccccc2n1-c1ccccc1)NCC1CCCO1 (centres undefined)	2
Cc1cccc(/C(N)=N/OC(=O)COc2ccc(Cl)c(C)c2)c1	11*	TTR inh HuH7=-10;TTR act confirm=-1
CC(C)c1nc(C(N)=O)c2[nH]c(=O)n(-c3ccc(F)cc3)c2n1	9.8*	TTR inh HuH7=-8;TTR act confirm=-2
SMILES	TTR transcr act	others
O=C1CCC[C@H]2C[C@H](NCCc3ccncc3)CC[C@]23CCCN13	-1
Cc1cccc(OCCCC(=O)Nc2ccc(N(C)C)cc2)c1	4
CC1(c2nnnn2Cc2ccccc2)CSCC(=O)N1Cc1cccs1 (centres undefined)	-1
Nc1c(C(=O)N2CCN(c3ccccc3)CC2)nnn1Cc1ccc(Cl)cc1	-1
O=C(c1ccccc1Oc1ccccc1)N1CCC(Oc2cccnc2)CC1	0
Cc1ccccc1OCCCSc1nc2ccccc2[nH]1	31*	TTR inh HuH7=-19;TTR act confirm=0
COc1ccc2c(c1)OCC(O)(c1ccccc1)C2=O (centres undefined)	38*	TTR inh HuH7=-7;TTR act confirm=2
COc1cccc(C(=O)NOCc2ccccc2)c1OC	1
Cc1nc(N2CCN(C(=O)C3CCCCC3)CC2)c2c3c(sc2n1)CCCC3	-2
Cn1cccc1/C=N/NC(=O)C(O)c1ccccc1 (centres undefined)	25*	TTR inh HuH7=-13;TTR act confirm=2
CC1(c2nnnn2Cc2ccccc2)CCC(=O)N1CCc1ccccc1F (centres undefined)	11*	TTR inh HuH7=-11;TTR act confirm=0
COC(=O)[C@@]12CCCCC3=C1N(CCC3)C(=O)[C@H]2CC(=O)NCC1CCCCC1	0
CN(CC(=O)N1CCCCCC1)S(=O)(=O)c1ccc(Br)s1	-2
COC(=O)c1ccc(Cn2ccc3ccc(-c4ccc5ccn(C(=O)c6cccc(OC)c6)c5c4)cc32)cc1	2
